Source: PubChem BioAssay (several laboratories)
Most compounds without a hit are left out; they make up all but 4.3% or so of the library.
Wnt act: Wnt/beta-catenin pathway activators, primary screen, cell-based, plate reader, single point; Wnt/beta-catenin reporter cell assay, activator; 300,000 compounds, 1.2% hits; AID 743398, 2014; activation, % at 9.35 µM; in the data active = activation above about 30%, passing the limit was not always enough; inconclusive = no clear call, values can overlap the other calls;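 also: 0% = neutral control wells and 100% = positive control wells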
SMARCA2 activ: SMARCA2 (BRM) function activators, primary screen, cell-based, luminescence, high throughput; MG213 cells, MMTV-luciferase reporter, dexamethasone, overnight; activation, % at 9.1 µM; 370,000 compounds, 1% hits; AID 652017, 2013; in the data active = activation above about 7.8%;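 also: 0% = vehicle wells and 100% = reference activator wells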
MITF act: activators of MITF-driven TRPM1 promoter reporter, primary screen, cell-based, SK-MEL-5, luciferase, single point; SK-MEL-5 TRPM1-promoter luciferase, 24 h; % of positive control, neutral wells = 0; activation, % at 12.5 µM; 300,000 compounds, 0.75% hits;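 active = mean activation of at least 80% with every replicate also reaching 80%; inconclusive = mean reaches 80% but some replicate falls short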;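 also: 0% = neutral control wells and 100% = parthenolide positive control wells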
HSF1 inhib: HSF1 inhibitors in luciferase reporter cells, primary screen, cell-based, NIH3T3, luminescence; activity change, negative = inhibition, % at 7.5 µM (by protocol); NIH3T3-HGL HSE-luciferase, MG132-induced, luminescence 8 h; hits give low values; AID 2098, 2009; 300,000 compounds, 0.77% hits;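 active = more than half of replicate wells show activity change below -50%, luminescence cut by over half; inconclusive = some wells, but at most half, below -50%; inactive = no replicate well below -50%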;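 also: luciferase reports HSF-1 transcriptional activity via heat shock element; 0% = median of DMSO wells and -100% = zero luminescence signal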
HSF1 activator: HSF-1 activators, primary screen, NIH3T3-HGL cells, MG132 stress, luminescence, single point; activation, % at 9 µM; 300,000 compounds, 1.7% hits; NIH3T3-HGL HSF-1 luciferase reporter, 8 h; 100% = twice DMSO control signal;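 active = mean replicate activation of at least 50% with a set share of replicates each reaching 50%; inconclusive = only one of those two conditions met; inactive = mean below 50% and too few replicates reaching it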;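 also: 0% = median of the neutral control wells and 100% = twice that signal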
esBAF inh: Bmi1 luciferase reporter increase in mESCs, primary screen, esBAF inhibitor project, mouse ES cells, Bmi1 luciferase knock-in, single point. 24 h; 100% = twice the neutral-well signal. reporter increase, % at 12.5 µM. 350,000 compounds, 2% hits; in the data active = activation above about 40%; inconclusive = no clear call, values can overlap the other calls;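 also: 0% = median of the plate's neutral control wells and 100% = double that signal; a rise in the Bmi1 reporter signal indicates esBAF inhibition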
* hit, by the source's call; ? = inconclusive; / = not tested or not shown.

SMILES | Wnt act | SMARCA2 activ | MITF act | HSF1 inhib | HSF1 activator | esBAF inh
c1ccc(OCc2nc3ccccc3[nH]2)cc1 | 62* | 8 | / | 13 | 32 | 51*
CCOC(=O)c1cc2occc2n1CC(=O)N1CCCc2ccccc21 | / | -3 | -15 | -66* | -74 | -7
COc1ccc(CN(C)C[C@H]2Oc3ccc(NS(=O)(=O)c4cn(C)cn4)cc3CC(=O)N([C@@H](C)CO)C[C@@H]2C)cc1 | / | / | / | / | / | -2
Cc1csc(NC(=O)c2ccoc2C)n1 | / | 6 | / | 11 | 23 | 42*
CO[C@@H]1CN(C)C(=O)c2ccc(NS(=O)(=O)c3cn(C)cn3)cc2OC[C@@H](C)N(C)C[C@@H]1C | / | / | / | / | / | -1
Cc1cccc(-c2cc(N)n(-c3ccccc3)n2)c1 | -1 | 4 | 87* | / | / | 54*
Cc1nnc(N/N=C/c2cccc(OCc3ccc(Cl)c(Cl)c3)c2)n1N | / | 7 | 9 | 83 | 128* | /
CC(=O)c1ccc(OC(C)c2nc3ccccc3s2)cc1 (stereo not given) | 6 | 0 | 39 | 22 | 24 | 53*
CO[C@H]1CN(C)C(=O)c2cc(NC(=O)c3ccc(F)cc3)ccc2OC[C@@H](C)N(C(=O)CC2CC2)C[C@H]1C | / | / | / | / | / | -2
CCOc1ccc(/C=C2/SC(=O)NC2=S)cc1 | / | 4 | 12 | 4 | 7 | /
O=C(Cc1n[nH]c(=O)c2ccccc12)OCC(=O)c1ccccc1Cl | -2 | 0 | 2 | 5 | 1 | /
CCOc1ccc2nc(SC(C)C(N)=O)[nH]c2c1 (stereo not given) | / | 7.9* | / | 5 | ? | 6
CC(C)c1ccc(NC(=S)Nc2cccc3ccccc23)cc1 | 10 | 2 | 1 | -68* | -72 | -9
[O-][n+]1ccc(C2CC2)cc1 | 39* | -2 | / | -9 | 12 | 4
CCCNC(=O)C[C@H]1CC[C@H]2[C@@H](COC[C@@H](O)CN2C(=O)C2CCOCC2)O1 | / | / | / | / | / | 0
CO[C@H]1CC[C@H]2CCN(C)C(=O)[C@@H](C)N(C)C(=O)c3cccc(C#N)c3OC[C@H]1O2 | / | / | / | / | / | 1
C[C@H](CO)N1C[C@H](C)[C@@H](CN(C)C)Oc2ccc(NC(=O)c3ccncc3)cc2CC1=O | / | / | / | / | / | 2
COc1ccc(-c2ccc3n(c2=O)C[C@H]2[C@H](CO)[C@@H](C(=O)Nc4ccccc4)[C@@H]3N2C)cc1 | / | / | / | / | / | -4
COc1ccc(N=C2S/C(=C\c3ccc(Cl)c([N+](=O)[O-])c3)C(=O)N2CCN(C)C)cc1 | -10 | -7 | -21 | 73 | 95* | -5
COc1ccc(-c2cnc3c(c2)C(=O)N([C@H](C)CO)C[C@H](C)[C@H](CN(C)S(=O)(=O)c2ccc(C#N)cc2)O3)cc1 | / | / | / | / | / | 5
COc1ccc(N=Cc2c(O)ccc3ccccc23)cc1 | 2 | -4 | -12 | -58* | -65 | /
OC[C@H]1O[C@@H](c2nc(-c3nc(-c4ccc(F)cc4)no3)cs2)[C@H](O)[C@@H]1O | 61* | 0 | / | / | / | 4
Cc1occc1-c1nnc(SCC(=O)Nc2ccccc2)n1C | 1 | -7 | 12 | -82* | -85 | -3
COc1ccc(/C=N/Nc2nc3ccccc3o2)cc1O | 62* | -1 | -13 | 18 | 33 | -19
COc1cc(/C=N/N2CCOCC2)ccc1OCc1ccccc1 | 13 | 0 | 53 | 26 | 17 | 61*
SMILES | Wnt act | SMARCA2 activ | MITF act | HSF1 inhib | HSF1 activator | esBAF inh
CCNC(=O)N1CCC(n2nccc2NC(=O)CCOc2ccccc2)CC1 | -1 | 0 | 7 | -2 | -19 | 0
Cc1ccccc1Nc1nc(N)nc(COC(=O)c2ccccc2)n1 | / | 5 | 83* | 44 | 58* | /
COc1ccc2nc(N3CCCCC3)c(C#N)cc2c1 | 44* | 0 | / | 9 | 7 | ?
Nc1nc(Br)c2c(F)cccc2c1-c1ccccc1 | / | 2 | 3 | 11 | 46 | -5
Cc1nc2c(cc1C(=O)N/N=C/c1ccc(O)c(O)c1)c(=O)n(C)c(=O)n2C | -2 | -5 | 3 | -73* | -79 | /
Cc1ccc(NC(=S)N=Nc2c(O)n(C)c3ccc(S(=O)(=O)N4CCOCC4)cc23)cc1 | -7 | -6 | -19 | 23 | 58* | -1
O=C(CSc1nc2ccccc2c(=O)n1-c1ccc(F)cc1)Nc1ccc(Cl)c(S(=O)(=O)N2CCOCC2)c1 | -2 | -1 | 0 | -2 | 4 | /
CCCNC(=O)N(C)C[C@H]1Oc2ncc(-c3ccccc3)cc2C(=O)N([C@@H](C)CO)C[C@@H]1C | / | / | / | / | / | 4
C[C@@H]1C[C@H]2[C@@H]3C[C@H](F)C4=CC(=O)C=C[C@]4(C)[C@@]3(F)[C@@H](O)C[C@]2(C)[C@@]1(O)C(=O)COC(=O)C(C)(C)C | -8 | -3 | 17 | -48 | -55 | 0
CCc1csc(N2[C@H](C#N)[C@@H](c3ccc(-c4cccc(F)c4)cc3)[C@@H]2CO)n1 | / | / | / | / | / | -1
Cc1cc(/C=N/NC(=O)c2ccccc2F)c(C)n1-c1ccccc1 | 52* | 4 | 97* | -4 | 4 | /
O=C(CSc1nc2ccccc2[nH]1)NC(=O)NCc1ccco1 | / | 0 | 7 | 5 | 8 | -5
CCOC(=O)c1c(-c2ccccc2)cn2ccccc12 | / | 0 | 10 | 21 | 19 | 0
O=C(N/N=C/c1ccc(O)c(O)c1)c1ccc(-n2cnnn2)cc1 | -1 | 2 | 22 | / | / | 1
O=C(Nc1ccc2oc(-c3cccc(F)c3)nc2c1)c1ccccc1F | 7 | 2 | 60 | -1 | -6 | /
Clc1cccc(Cc2c(-c3ccco3)nc3ccc(Br)cn23)c1 | -2 | -6 | / | / | / | -6
Cc1ccc(-c2noc(C3CCCN(C(=O)c4ccccc4Br)C3)n2)cc1 (stereo not given) | 3 | -3 | 10 | 3 | 18 | 51*
CCOC(=O)c1cnc(/N=C/N(C)C)s1 | 2 | 7.9* | 7 | 0 | 2 | /
O=C(CSC1=Nc2ccccc2C2CC=NN12)Nc1ccc2c(c1)OCO2 (stereo not given) | 0 | 2 | -2 | / | / | -4
CN1c2ccccc2C(O)=C(C(=S)Nc2ccc(Cl)cc2)S1(=O)=O | / | 0 | / | 27 | 60* | 22
COc1ccc(/C(C)=N/Nc2nccnc2Cl)cc1 | 29 | 7.9* | 65 | / | / | 46*
CCOC(=O)c1ccc2nc(C)c(CC)c(Cl)c2c1 | / | -2 | 22 | -3 | -7 | 26
Cc1ccc(Nc2nc(COC(=O)C3CC3)cs2)cc1 | 8 | 3 | ? | 1 | -13 | 49*
